{"source": "paper PMC7862700", "about": "“An all-to-all approach to the identification of sequence-specific readers for epigenetic DNA modifications on cytosine”", "assay_in_all_cases": "DAPPL (digital affinity profiling via proximity ligation, sequencing); 10 mM Tris-HCl pH 7.5, 50 mM NaCl, 1 mM DTT, 4% glycerol, room temperature, 30 min; GST-TFs on glutathione beads, 16-mer random dsDNA library, 0.1% formaldehyde crosslink after washing; high values mean tight binding", "details_in_all_cases": "protein: recombinant; tags: N-terminal GST; dsDNA, one strand shown", "key": {"FLI1": {"molecular_target": "T1, FLI1 (Homo sapiens, UniProt Q01543 1-452)", "T1 sequence": "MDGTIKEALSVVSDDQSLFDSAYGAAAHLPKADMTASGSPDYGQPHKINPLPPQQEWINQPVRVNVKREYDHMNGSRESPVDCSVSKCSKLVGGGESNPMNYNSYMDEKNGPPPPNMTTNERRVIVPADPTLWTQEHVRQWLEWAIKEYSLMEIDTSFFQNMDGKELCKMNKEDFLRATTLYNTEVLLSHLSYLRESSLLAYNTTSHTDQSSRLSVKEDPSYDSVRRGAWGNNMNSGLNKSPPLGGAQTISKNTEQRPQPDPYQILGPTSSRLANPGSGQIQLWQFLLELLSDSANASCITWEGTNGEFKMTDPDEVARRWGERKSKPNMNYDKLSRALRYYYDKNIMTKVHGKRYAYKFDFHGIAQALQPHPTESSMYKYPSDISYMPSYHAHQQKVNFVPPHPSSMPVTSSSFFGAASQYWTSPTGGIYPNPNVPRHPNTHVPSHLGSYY", "outline": "(§1)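 GST fusions of human transcription factors were expressed in yeast and captured with glutathione beads. Once given DNA barcodes and pooled alongside a tag-only sample, they were incubated for 30 min at room temperature with 200 nmole of a random double-stranded 16-mer DNA library in Tris/NaCl/DTT/glycerol buffer, then washed, crosslinked (0.1% formaldehyde), proximity-ligated, PCR-amplified and sequenced on an Illumina NextSeq500. The binding signal of each hexamer is its read frequency for a factor divided by its frequency for the tag-only sample.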"}, "ELK1": {"molecular_target": "T2, ELK1 (Homo sapiens, UniProt P19419 1-428)", "T2 sequence": "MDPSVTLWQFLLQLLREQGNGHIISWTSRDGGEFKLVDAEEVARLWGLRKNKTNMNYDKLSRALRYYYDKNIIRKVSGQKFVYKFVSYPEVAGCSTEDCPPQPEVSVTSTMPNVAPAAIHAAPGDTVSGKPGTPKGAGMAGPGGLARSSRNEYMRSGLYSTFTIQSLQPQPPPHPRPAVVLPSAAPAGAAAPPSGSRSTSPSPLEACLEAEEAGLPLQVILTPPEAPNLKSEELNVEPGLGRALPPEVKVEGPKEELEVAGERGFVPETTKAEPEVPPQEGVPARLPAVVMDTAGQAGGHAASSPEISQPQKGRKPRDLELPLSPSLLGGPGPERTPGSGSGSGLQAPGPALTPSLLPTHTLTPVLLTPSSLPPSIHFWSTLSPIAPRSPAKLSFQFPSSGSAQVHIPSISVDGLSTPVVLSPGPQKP", "outline": "as §1"}, "GABPA": {"molecular_target": "T3, GABPA (Homo sapiens, UniProt Q06546 1-454)", "T3 sequence": "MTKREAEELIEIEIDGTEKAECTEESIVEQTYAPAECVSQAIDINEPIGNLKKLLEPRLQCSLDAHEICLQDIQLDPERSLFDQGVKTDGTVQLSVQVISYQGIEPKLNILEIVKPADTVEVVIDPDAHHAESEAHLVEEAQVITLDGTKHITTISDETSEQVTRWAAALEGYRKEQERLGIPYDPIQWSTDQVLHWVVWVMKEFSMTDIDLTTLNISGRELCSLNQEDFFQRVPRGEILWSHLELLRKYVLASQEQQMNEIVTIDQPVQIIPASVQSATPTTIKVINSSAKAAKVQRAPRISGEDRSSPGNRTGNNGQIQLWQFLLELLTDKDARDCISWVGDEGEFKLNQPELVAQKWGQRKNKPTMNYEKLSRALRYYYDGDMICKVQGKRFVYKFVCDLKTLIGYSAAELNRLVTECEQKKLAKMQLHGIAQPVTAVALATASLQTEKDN", "outline": "as §1"}, "ERG": {"molecular_target": "T4, ERG (Homo sapiens, UniProt P11308 1-479)", "T4 sequence": "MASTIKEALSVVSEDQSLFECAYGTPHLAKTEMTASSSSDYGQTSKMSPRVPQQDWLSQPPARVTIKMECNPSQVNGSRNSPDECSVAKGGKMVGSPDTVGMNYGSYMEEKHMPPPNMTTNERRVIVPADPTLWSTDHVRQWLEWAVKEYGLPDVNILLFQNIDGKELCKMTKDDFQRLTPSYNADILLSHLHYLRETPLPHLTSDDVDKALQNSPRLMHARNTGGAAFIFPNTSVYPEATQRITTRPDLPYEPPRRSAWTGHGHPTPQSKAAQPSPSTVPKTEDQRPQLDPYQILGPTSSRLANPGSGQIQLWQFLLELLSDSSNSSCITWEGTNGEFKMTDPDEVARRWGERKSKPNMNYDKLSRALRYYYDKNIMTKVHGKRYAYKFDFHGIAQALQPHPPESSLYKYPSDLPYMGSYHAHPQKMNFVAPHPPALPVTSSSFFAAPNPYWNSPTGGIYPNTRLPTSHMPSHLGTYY", "outline": "as §1"}, "ELF1": {"molecular_target": "ELF1 (Homo sapiens, UniProt P32519 1-619)", "sequence (P32519 whole entry)": "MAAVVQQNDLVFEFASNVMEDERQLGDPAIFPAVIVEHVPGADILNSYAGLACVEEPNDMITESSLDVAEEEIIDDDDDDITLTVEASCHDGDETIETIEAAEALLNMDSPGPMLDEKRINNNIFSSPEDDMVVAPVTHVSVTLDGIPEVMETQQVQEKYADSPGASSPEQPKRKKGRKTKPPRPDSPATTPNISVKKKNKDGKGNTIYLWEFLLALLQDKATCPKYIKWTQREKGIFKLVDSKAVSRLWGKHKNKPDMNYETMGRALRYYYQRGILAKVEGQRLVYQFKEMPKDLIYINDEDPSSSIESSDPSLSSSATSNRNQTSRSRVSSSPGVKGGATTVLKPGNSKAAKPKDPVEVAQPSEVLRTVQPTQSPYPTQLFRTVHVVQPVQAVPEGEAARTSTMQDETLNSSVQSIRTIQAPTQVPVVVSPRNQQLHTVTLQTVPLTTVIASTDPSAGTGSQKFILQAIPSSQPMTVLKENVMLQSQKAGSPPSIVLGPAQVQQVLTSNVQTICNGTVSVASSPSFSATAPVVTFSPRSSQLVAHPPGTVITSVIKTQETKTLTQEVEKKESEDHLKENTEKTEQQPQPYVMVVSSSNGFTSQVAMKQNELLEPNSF", "outline": "as §1"}, "EHF": {"molecular_target": "T5, EHF (Homo sapiens, UniProt Q9NZC4 1-300)", "T5 sequence": "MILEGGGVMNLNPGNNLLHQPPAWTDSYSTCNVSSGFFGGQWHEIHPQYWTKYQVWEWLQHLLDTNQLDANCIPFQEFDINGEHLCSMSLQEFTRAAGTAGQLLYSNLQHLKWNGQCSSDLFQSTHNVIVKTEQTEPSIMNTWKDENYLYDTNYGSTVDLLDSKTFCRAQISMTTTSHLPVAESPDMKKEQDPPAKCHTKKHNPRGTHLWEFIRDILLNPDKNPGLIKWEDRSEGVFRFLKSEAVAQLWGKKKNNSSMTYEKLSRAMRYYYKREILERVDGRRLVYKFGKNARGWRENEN", "outline": "as §1"}, "SPI1": {"molecular_target": "SPI1 (Homo sapiens, UniProt P17947 1-270)", "outline": "as §1"}, "SPIB": {"molecular_target": "SPIB (Homo sapiens, UniProt Q01892 1-262)", "sequence (Q01892 whole entry)": "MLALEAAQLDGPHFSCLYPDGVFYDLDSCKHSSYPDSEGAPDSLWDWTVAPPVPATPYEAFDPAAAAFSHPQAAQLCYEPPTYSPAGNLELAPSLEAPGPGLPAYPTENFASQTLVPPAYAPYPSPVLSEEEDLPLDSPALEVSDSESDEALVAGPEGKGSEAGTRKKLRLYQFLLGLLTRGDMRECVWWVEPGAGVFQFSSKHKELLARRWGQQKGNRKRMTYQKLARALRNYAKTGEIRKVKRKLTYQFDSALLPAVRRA", "outline": "as §1"}, "ELK3": {"molecular_target": "T6, ELK3 (Homo sapiens, UniProt P41970 1-407)", "T6 sequence": "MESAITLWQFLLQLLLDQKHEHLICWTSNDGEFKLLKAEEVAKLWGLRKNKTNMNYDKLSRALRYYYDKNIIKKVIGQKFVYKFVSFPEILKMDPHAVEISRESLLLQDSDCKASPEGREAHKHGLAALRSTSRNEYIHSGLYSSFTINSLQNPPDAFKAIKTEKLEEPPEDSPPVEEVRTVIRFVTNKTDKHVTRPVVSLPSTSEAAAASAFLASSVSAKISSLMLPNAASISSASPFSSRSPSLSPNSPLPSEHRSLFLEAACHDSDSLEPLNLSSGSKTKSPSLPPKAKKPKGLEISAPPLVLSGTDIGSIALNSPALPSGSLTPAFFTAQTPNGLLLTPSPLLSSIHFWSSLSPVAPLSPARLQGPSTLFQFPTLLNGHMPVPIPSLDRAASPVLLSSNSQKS", "outline": "as §1"}}}
{"sequence": "ACCGCA", "values": [{"measurement": "binding signal", "setting": "FLI1", "result": "1.17 fold enrichment (6-mer frequency, TF over GST control)"}, {"measurement": "binding signal", "setting": "ELK1", "result": "1.14 fold enrichment (6-mer frequency, TF over GST control)"}, {"measurement": "binding signal", "setting": "GABPA", "result": "1.16 fold enrichment (6-mer frequency, TF over GST control)"}, {"measurement": "binding signal", "setting": "ERG", "result": "1.11 fold enrichment (6-mer frequency, TF over GST control)"}, {"measurement": "binding signal", "setting": "ELF1", "result": "1.15 fold enrichment (6-mer frequency, TF over GST control)"}, {"measurement": "binding signal", "setting": "EHF", "result": "1.23 fold enrichment (6-mer frequency, TF over GST control)"}, {"measurement": "binding signal", "setting": "SPI1", "result": "1.2 fold enrichment (6-mer frequency, TF over GST control)"}, {"measurement": "binding signal", "setting": "SPIB", "result": "1.16 fold enrichment (6-mer frequency, TF over GST control)"}, {"measurement": "binding signal", "setting": "ELK3", "result": "1.19 fold enrichment (6-mer frequency, TF over GST control)"}]}
